Results taken from PubChem BioAssay (Tox21).
Records with an inconclusive call do not appear. Active and inactive are the calls of the source. Unless noted, calls come from the whole dose curve.

How the values were obtained:
[1] = Nuclear factor erythroid 2-related factor 2/antioxidant responsive element (Nrf2/ARE) small molecule agonists: qHTS cell viability counter screen in human keratinocytes (AID 1919968; active = well fitted curve in the direction sought with a large enough effect in the repeat runs; an effect the other way counts as inactive or inconclusive; note: nearly all actives have a fitted effect of over 55% in size)
Outline: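 Parallel cytotoxicity read: KeratinoSens HaCaT cells, compound treatment 23 h, viability by CellTiter-Fluor fluorescence 1 h post-reagent.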

[2] = Nuclear factor erythroid 2-related factor 2/antioxidant responsive element (Nrf2/ARE) small molecule agonists: luciferase reporter gene qHTS assay in human keratinocytes (AID 1919969); note: nearly all actives have a fitted effect of over 35% in size; note: potency is the fitted concentration of half-maximal effect
[3] = biological target: Gonadotropin-releasing hormone receptor (Homo sapiens) (UniProt P30968); assay: Human gonadotropin-releasing hormone receptor (GnRHR) small molecule agonists, calcium flux assay in GnRHR-HEK293 cells (AID 1920063); note: nearly all actives have a fitted effect of over 35% in size
Chain of Gonadotropin-releasing hormone receptor (Homo sapiens) (P30968 whole entry, looked up): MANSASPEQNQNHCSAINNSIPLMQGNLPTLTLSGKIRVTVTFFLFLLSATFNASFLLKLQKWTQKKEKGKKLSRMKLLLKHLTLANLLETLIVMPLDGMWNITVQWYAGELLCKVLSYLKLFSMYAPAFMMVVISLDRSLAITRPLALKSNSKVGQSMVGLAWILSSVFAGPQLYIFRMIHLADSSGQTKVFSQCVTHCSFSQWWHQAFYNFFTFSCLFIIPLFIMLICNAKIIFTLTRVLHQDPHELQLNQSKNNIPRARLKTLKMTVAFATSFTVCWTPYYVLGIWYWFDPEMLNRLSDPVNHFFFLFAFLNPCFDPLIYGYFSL
Outline: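 Calcium flux, agonist mode, human GnRHR stably integrated in HEK293; dye 1 h at 37 C before compound; Ex/Em=480/540 kinetic read, 3 min; 15 concentrations, triplicate.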

[4] = biological target: KiSS-1 receptor (Homo sapiens) (UniProt Q969F8); assay: Human kisspeptin (KISS1R) small molecule agonists, calcium flux assay in KISS1R-HEK293 cells (AID 1920064; active = well fitted curve in the direction sought with a large enough effect in the repeat runs; an effect the other way counts as inactive or inconclusive)
Chain of KiSS-1 receptor (Homo sapiens) (Q969F8 whole entry, looked up): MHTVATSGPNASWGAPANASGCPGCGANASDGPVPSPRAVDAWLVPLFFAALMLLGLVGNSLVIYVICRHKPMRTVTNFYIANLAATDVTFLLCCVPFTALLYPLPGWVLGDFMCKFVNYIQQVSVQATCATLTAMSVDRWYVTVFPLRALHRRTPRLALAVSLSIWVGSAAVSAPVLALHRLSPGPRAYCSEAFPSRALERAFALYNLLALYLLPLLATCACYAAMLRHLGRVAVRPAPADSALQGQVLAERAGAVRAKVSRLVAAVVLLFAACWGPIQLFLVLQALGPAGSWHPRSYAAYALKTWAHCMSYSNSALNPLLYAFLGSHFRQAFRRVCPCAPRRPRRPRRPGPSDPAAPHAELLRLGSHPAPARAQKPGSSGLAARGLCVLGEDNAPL
Outline: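 Triplicate 15-concentration series were applied to dye-loaded human KISS1R HEK293 cells, and agonist-evoked calcium fluorescence was captured for 3 min.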

[5] = G protein-coupled receptor (GPCR) small molecule agonists, calcium flux assay: HEK293 wild type cell line counter screen (AID 1920065)
Outline: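 Non-specific calcium responders were flagged by adding DMSO-dissolved compounds to dye-loaded cells and reading 480/540 nm fluorescence each second for 3 min; ATP served as positive control.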

[6] = p53 small molecule agonists, cell-based qHTS assay with human liver microsomes (AID 1963577)
Outline: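 p53RE-bla reporter cells were pre-incubated 5 h at 37 C, then treated with compounds plus human liver microsomes (0.5 mg/mL final) and NADPH (0.5 mg/mL final) for 16 h at 37 C. Beta-lactamase activity was read by LiveBLAzer fluorescence after 2 h at room temperature.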

[7] = p53 small molecule agonists, cell-based qHTS assay with rat liver microsomes (AID 1963578)
Outline: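 p53RE-bla cells were exposed to compounds together with rat liver microsomes (0.5 mg/mL final) and NADPH (0.5 mg/mL final) for 16 h at 37 C, then read by LiveBLAzer beta-lactamase fluorescence after 2 h at room temperature.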

[8] = p53 small molecule agonists, cell-based qHTS assay with human liver microsomes: qHTS cell viability counter screen (AID 1963579); note: nearly all actives have a fitted effect of over 45% in size
Outline: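 p53RE-bla cells (4,000/well) were pre-incubated 5 h at 37 C, then given compounds in DMSO plus human liver microsomes (0.5 mg/mL final) and NADPH (0.5 mg/mL final) for 16 h at 37 C. Viability was read by CellTiter-Glo luminescence.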

[9] = p53 small molecule agonists, cell-based qHTS assay with rat liver microsomes: qHTS cell viability counter screen (AID 1963580); note: nearly all actives have a fitted effect of over 45% in size
Outline: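 Cytotoxicity counter screen: intracellular ATP read by CellTiter-Glo luminescence in the p53 reporter wells. HCT-116 p53RE-bla cells were treated for 16 h at 37 C alongside rat liver microsomes and NADPH, each 0.5 mg/mL final.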

[10] = p53 small molecule agonists, cell-based qHTS assay: qHTS cell viability counter screen (AID 1963581); note: nearly all actives have a fitted effect of over 45% in size
Outline: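 Multiplexed with the reporter read, a CellTiter-Glo step (30 min, room temperature) gauges ATP-based viability of HCT-116 p53RE-bla cells after 16 h compound incubation at 37 C.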

[11] = p53 small molecule agonists, cell-based qHTS assay (AID 1963582; active = well fitted activation curve with a large enough effect in the signal ratio in the repeat runs, not every such curve was filed as active; the % refers to the signal ratio)
Outline: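 Beta-lactamase reporter cells (p53RE-bla) treated with compounds for 16 h at 37 C; FRET substrate, 2 h, room temperature; fluorescence intensity.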

[12] = biological target: 5-hydroxytryptamine receptor 2A (Homo sapiens) (UniProt P28223); assay: 5-hydroxytryptamine receptor 2A (HTR2A) small molecule antagonists, cell-based qHTS assay (AID 1963586); note: nearly all actives have a fitted effect of over 45% in size
Chain of 5-hydroxytryptamine receptor 2A (Homo sapiens) (P28223 whole entry, looked up): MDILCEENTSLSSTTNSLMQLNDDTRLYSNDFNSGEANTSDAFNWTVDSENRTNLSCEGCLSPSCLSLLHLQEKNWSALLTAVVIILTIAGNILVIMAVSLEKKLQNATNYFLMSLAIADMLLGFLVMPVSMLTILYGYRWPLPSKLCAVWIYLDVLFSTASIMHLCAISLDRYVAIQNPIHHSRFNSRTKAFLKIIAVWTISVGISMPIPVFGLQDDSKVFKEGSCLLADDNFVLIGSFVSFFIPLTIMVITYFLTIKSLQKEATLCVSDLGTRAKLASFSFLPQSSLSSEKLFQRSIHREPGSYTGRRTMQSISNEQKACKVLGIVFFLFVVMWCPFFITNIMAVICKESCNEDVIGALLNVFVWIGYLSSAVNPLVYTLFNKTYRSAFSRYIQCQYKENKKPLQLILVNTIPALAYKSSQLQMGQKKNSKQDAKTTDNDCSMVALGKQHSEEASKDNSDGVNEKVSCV
Outline: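 CHO cells stably expressing human HTR2A were plated for 18 h at 37 C, then loaded with calcium dye for 1 h. Compounds were preincubated 5 min at room temperature before DOI (4 nM solution) was added. Kinetic fluorescence was read for 3 min.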

[13] = biological target: 5-hydroxytryptamine receptor 2A (Homo sapiens) (UniProt P28223); assay: 5-hydroxytryptamine receptor 2A (HTR2A) small molecule agonists, cell-based qHTS assay (AID 1963587); note: nearly all actives have a fitted effect of over 30% in size
Outline: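 Kinetic calcium-flux fluorescence (2 min, 1 sec intervals) after compound addition in agonist mode. HTR2A-CHO cells were cultured 18 h, then dye-loaded 1 h at 37 C.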

[14] = biological target: Muscarinic acetylcholine receptor M1 (Homo sapiens) (UniProt P11229); assay: Cholinergic receptor muscarinic 1 (CHRM1) small molecule agonists, cell-based qHTS assay (AID 1963589); note: nearly all actives have a fitted effect of over 35% in size
Chain of Muscarinic acetylcholine receptor M1 (Homo sapiens) (P11229 whole entry, looked up): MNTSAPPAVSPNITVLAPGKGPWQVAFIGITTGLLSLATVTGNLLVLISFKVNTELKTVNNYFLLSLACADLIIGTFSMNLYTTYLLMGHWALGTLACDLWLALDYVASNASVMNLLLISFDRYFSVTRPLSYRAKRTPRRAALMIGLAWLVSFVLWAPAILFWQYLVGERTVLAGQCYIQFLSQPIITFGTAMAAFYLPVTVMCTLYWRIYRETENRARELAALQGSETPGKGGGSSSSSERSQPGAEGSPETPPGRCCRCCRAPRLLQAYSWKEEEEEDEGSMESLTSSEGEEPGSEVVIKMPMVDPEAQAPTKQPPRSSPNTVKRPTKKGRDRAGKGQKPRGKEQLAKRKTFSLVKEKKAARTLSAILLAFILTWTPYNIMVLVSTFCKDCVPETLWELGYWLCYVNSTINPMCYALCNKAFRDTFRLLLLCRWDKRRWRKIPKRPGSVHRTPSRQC
Outline: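 qHTS, 15-point titration, 3 independent runs: compounds pin-transferred onto dye-loaded CHRM1-CHO cells (human M1), calcium fluorescence followed every second to detect agonism.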

[15] = cAMP Responsive Elements (CRE) small molecule agonists, cell-based qHTS assay (AID 1963590)
Outline: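 Quantitative HTS for CRE agonists: HEK 293T CRE-bla cells, overnight plating, 3 h compound incubation at 37 C/5% CO2, then 2 h room-temperature LiveBLAzer B/G FRET substrate loading.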

[16] = cAMP Responsive Elements (CRE) small molecule antagonists, cell-based qHTS assay (AID 1963591; active = well fitted inhibition curve with a large enough effect in the signal ratio in the repeat runs, not every such curve was filed as active; the % refers to the signal ratio)
Outline: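 Fluorescence intensity from cleaved LiveBLAzer B/G substrate (2 h, room temperature) quantified CRE-bla activity in HEK 293T cells exposed 3 h to compound with 0.25 uM final NKH477.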

[17] = biological target: Beta-2 adrenergic receptor (Homo sapiens) (UniProt P07550); assay: Adrenergic beta2 receptor (ADRB2) small molecule antagonists, cell-based qHTS assay (AID 1963592); note: series mostly up to about 92 µM; nearly all actives have a fitted effect of over 50% in size
Chain of Beta-2 adrenergic receptor (Homo sapiens) (P07550 whole entry, looked up): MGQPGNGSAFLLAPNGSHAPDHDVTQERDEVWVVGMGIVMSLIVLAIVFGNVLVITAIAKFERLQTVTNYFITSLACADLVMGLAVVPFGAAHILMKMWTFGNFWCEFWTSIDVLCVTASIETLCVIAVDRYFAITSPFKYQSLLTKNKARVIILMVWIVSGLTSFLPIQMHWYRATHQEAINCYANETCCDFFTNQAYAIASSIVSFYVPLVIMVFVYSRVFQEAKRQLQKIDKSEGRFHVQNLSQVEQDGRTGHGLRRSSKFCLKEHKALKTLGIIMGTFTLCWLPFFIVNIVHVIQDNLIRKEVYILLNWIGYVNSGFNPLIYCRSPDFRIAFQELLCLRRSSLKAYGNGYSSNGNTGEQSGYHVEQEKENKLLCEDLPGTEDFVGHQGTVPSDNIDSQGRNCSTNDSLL
Outline: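 Assay format: CHO-ADRB2 cells, 18-20hr seeding at 37C/5% CO2, then compound plus 1nM isoproterenol agonist mix for 0.5hr RT. Homogeneous time-resolved fluorescence cAMP detection after 1hr, expressed as 665/615 nm ratio.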

[18] = biological target: D(2) dopamine receptor (Homo sapiens) (UniProt P14416); assay: Dopamine D2 receptor (DRD2) small molecule agonists, cell-based qHTS assay (AID 1963594); note: nearly all actives have a fitted effect of over 35% in size
Chain of D(2) dopamine receptor (Homo sapiens) (P14416 whole entry, looked up): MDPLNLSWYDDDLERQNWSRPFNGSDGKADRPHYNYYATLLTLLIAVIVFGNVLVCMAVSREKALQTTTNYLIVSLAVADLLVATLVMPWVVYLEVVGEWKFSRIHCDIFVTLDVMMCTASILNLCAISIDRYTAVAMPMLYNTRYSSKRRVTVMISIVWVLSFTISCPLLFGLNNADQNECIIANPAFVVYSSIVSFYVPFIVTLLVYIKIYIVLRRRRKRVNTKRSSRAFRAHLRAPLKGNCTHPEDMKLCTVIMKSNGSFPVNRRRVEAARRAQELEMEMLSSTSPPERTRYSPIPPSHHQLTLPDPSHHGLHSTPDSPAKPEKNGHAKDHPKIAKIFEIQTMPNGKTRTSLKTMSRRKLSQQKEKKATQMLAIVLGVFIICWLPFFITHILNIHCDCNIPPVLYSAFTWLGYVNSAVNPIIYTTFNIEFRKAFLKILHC
Outline: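 cAMP accumulation in DRD2-HEK293 cells measured by HTRF after 1 h detection; compounds added 10 min before NKH477 (200nM […]) forskolin-analogue stimulation, 30 min at room temperature, with Ro20-1724 present at 0.1 mM final.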

[19] = biological target: D(2) dopamine receptor (Homo sapiens) (UniProt P14416); assay: Dopamine D2 receptor (DRD2) small molecule antagonists, cell-based qHTS assay (AID 1963595; active = well fitted inhibition curve with a large enough effect in the signal ratio in the repeat runs, with a control signal flat; the % refers to the signal ratio)
Outline: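 HEK293 cells stably expressing DRD2, preincubated with 0.1 mM Ro20-1724 and compounds 10 min, were stimulated with 200 nM NKH477 plus 12 nM quinpirole for 30 min at room temperature; cAMP measured by HTRF (665/620 nm).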
% is set by controls: 0 for no effect and ±100 for the full control effect.

CC(C)c1ccc(C#N)cc1
inactive: Potency [1] | Potency [2] | Potency [3] | outcome [4] | outcome [5] | Potency [6] | Potency [7] | Potency [8] | Potency [9] | Potency [10] | Potency [11] | Potency [12] | Potency [13] | Potency [14] | Potency [15] | Potency [16] | Potency [17] | Potency [18]

CC(O)CN(CCCN(C)C)CCCN(C)C (stereo not drawn)
inactive: Potency [1] | Potency [2] | Potency [3] | outcome [4] | outcome [5] | Potency [6] | Potency [7] | Potency [8] | Potency [9] | Potency [10] | Potency [11] | Potency [12] | Potency [13] | Potency [14] | Potency [15] | Potency [16] | Potency [17] | Potency [18] | Potency [19]

O=C1OC(=O)c2cccc3cccc1c23
inactive: Potency [1] | Potency [3] | outcome [4] | outcome [5] | Potency [6] | Potency [7] | Potency [8] | Potency [9] | Potency [10] | Potency [11] | Potency [12] | Potency [13] | Potency [14] | Potency [17] | Potency [18]
active: Potency [2] 27.6 µM

CCCCc1ccc2c(n1)[C@@H](c1ccc(OC)cc1C[C@H](C)C(=O)O)[C@H](C(=O)O)[C@H]2c1ccc2c(c1)OCO2
inactive: Potency [1] | Potency [2] | Potency [3] | outcome [4] | outcome [5] | Potency [6] | Potency [7] | Potency [8] | Potency [9] | Potency [10] | Potency [11] | Potency [12] | Potency [13] | Potency [14] | Potency [17] | Potency [18] | Potency [19]

CN1CCN(CC(=O)N2c3ccccc3C(=O)Nc3cccnc32)CC1
inactive: activity change, negative = cytotoxicity [1] 0.0434% [at 8.39 µM] | activity, positive = activation [2] -1.98% [at 8.39 µM] | activity change [3] -0.376% [at 5.22 µM, hits give high values] | activation [4] 7.1% [at 6.97 µM] | activation [5] -0.198% [at 5.23 µM] | activation [6] 8.34% [at 5.99 µM] | activation [7] 0.0177% [at 5.99 µM] | activity change, negative = cytotoxicity [8] 5.54% [at 5.99 µM] | activity change, negative = cytotoxicity [9] 1.67% [at 5.99 µM] | activity change, negative = cytotoxicity [10] 22.9% [at 5.99 µM] | activation [11] -1.98% [at 5.99 µM] | activity, negative = inhibition [12] 57.8% [at 5.62 µM] | activation [13] 0.502% [at 7.02 µM] | activation [15] -0.47% [at 8.39 µM] | activity change, negative = inhibition [16] -9.03% [at 8.39 µM] | activity change, negative = inhibition [17] -1.73% [at 8.39 µM] | activation [18] -0.938% [at 8.39 µM] | activity change, negative = inhibition [19] 3.87% [at 8.38 µM]

Cc1cccc([N+](=O)[O-])c1C(=O)O
inactive: Potency [1] | Potency [2] | Potency [3] | outcome [4] | outcome [5] | Potency [6] | Potency [7] | Potency [8] | Potency [9] | Potency [10] | Potency [11] | Potency [12] | Potency [13] | Potency [14] | Potency [15] | Potency [16] | Potency [17] | Potency [18]

CCN(CC)CCOc1ccc(Cc2ccccc2)cc1
inactive: Potency [1] | Potency [2] | Potency [3] | outcome [4] | outcome [5] | Potency [6] | Potency [7] | Potency [8] | Potency [9] | Potency [10] | Potency [11] | Potency [12] | Potency [13] | Potency [14] | Potency [15] | Potency [16] | Potency [17] | Potency [18] | Potency [19]

CCCCCCCC[Si](OCC)(OCC)OCC
inactive: Potency [1] | Potency [2] | Potency [3] | outcome [4] | outcome [5] | Potency [6] | Potency [7] | Potency [8] | Potency [9] | Potency [10] | Potency [11] | Potency [12] | Potency [13] | Potency [14] | Potency [15] | Potency [16] | Potency [17] | Potency [18] | Potency [19]

CCc1nccnc1CC
inactive: activity change, negative = cytotoxicity [1] 5.52% [at 19 µM] | activity, positive = activation [2] 0.453% [at 19 µM] | activity change [3] -0.658% [at 11.8 µM, hits give high values] | activation [4] 1.62% [at 15.8 µM] | activation [5] -0.595% [at 11.8 µM] | activation [6] 3.14% [at 13.5 µM] | activation [7] 1.15% [at 13.6 µM] | activity change, negative = cytotoxicity [8] -2.07% [at 13.5 µM] | activity change, negative = cytotoxicity [9] -5.78% [at 13.5 µM] | activity change, negative = cytotoxicity [10] 1.59% [at 13.5 µM] | activation [11] 3.48% [at 13.5 µM] | activity, negative = inhibition [12] -8.77% [at 12.7 µM] | activation [13] 3.43% [at 15.9 µM] | activation [15] 0.766% [at 19 µM] | activity change, negative = inhibition [16] -3.19% [at 18.9 µM] | activity change, negative = inhibition [17] -4.86% [at 19 µM] | activation [18] -2.33% [at 19 µM] | activity change, negative = inhibition [19] -10.9% [at 18.9 µM]

CCc1cccc(CC)c1
inactive: Potency [1] | Potency [2] | Potency [3] | outcome [4] | outcome [5] | Potency [6] | Potency [7] | Potency [8] | Potency [9] | Potency [10] | Potency [11] | Potency [12] | Potency [13] | Potency [14] | Potency [15] | Potency [16] | Potency [18] | Potency [19]

COc1cccc(O)c1
inactive: Potency [1] | Potency [2] | Potency [3] | outcome [4] | outcome [5] | Potency [6] | Potency [7] | Potency [8] | Potency [9] | Potency [10] | Potency [11] | Potency [12] | Potency [13] | Potency [14] | Potency [15] | Potency [16] | Potency [17] | Potency [18] | Potency [19]

CC(C)C(=O)OCC(C)(C)C(O)C(C)C (stereo not drawn)
inactive: Potency [1] | Potency [2] | Potency [3] | outcome [4] | outcome [5] | Potency [6] | Potency [7] | Potency [8] | Potency [9] | Potency [10] | Potency [11] | Potency [12] | Potency [13] | Potency [14] | Potency [16] | Potency [17] | Potency [18] | Potency [19]

CC(C)(C)C(=O)C(=O)O
inactive: Potency [1] | Potency [2] | Potency [3] | outcome [4] | outcome [5] | Potency [6] | Potency [7] | Potency [8] | Potency [9] | Potency [10] | Potency [11] | Potency [12] | Potency [13] | Potency [14] | Potency [15] | Potency [16] | Potency [17] | Potency [18] | Potency [19]

C=CC1CO1 (stereo not drawn)
inactive: Potency [1] | Potency [2] | Potency [3] | outcome [4] | outcome [5] | Potency [6] | Potency [7] | Potency [8] | Potency [9] | Potency [10] | Potency [11] | Potency [12] | Potency [13] | Potency [14] | Potency [16] | Potency [17] | Potency [18]
